{"source": "PubChem BioAssay AID435003", "about": "(Sanford-Burnham Center for Chemical Genomics, 2010)", "note": "Screen size: about 330,000 compounds; about 1,700 (0.52%) were called active. This is one part of a sample in which actives are shown more often than they occur. Unmarked numbers belong to inactive results. No stated cut-off is given here; in the data, active means inhibition above about 50%; inactive means the rest."}
{"assay": "lowers stimulated NF-kB reporter luminescence – cell-based, uHTS, TCR NF-kB activation inhibitor project, primary screen (AID 435003)", "conditions": "Jurkat, PMA/ionomycin-induced NF-kB luciferase reporter, at 4 µM, active compounds read high"}
{"smiles": "CCN1CCN(c2ccc(NC(=O)c3cnccn3)cc2)CC1", "inhibition": "-79.3%"}
{"smiles": "COc1ccc(-n2ncc3c2CC(C)(C)CC3NC(=O)CCc2c(C)noc2C)cc1", "note": "(configuration not stated)", "inhibition": "20%"}
{"smiles": "CCCOC(=O)c1[nH]c2c(c1C)C(=O)CC(c1cccs1)C2", "note": "(configuration not stated)", "inhibition": "60.8% (active)"}
{"smiles": "O=C(NCCC1CCCCN1S(=O)(=O)c1cccs1)C(=O)Nc1ccc(F)cc1F", "note": "(configuration not stated)", "inhibition": "57.9% (active)"}
{"smiles": "CCc1ccc(NC2Nc3cc(C)nn3S2)cc1", "note": "(configuration not stated)", "inhibition": "-76.8%"}
{"smiles": "CCC/C=C(\\CCC)C(NC(=O)Cc1ccccc1)c1ccc(C(=O)OC)cc1", "note": "(configuration not stated)", "inhibition": "25.8%"}
{"smiles": "CC1(C)OC(=O)N2CCc3ccccc3C21C", "note": "(configuration not stated)", "inhibition": "11.5%"}
{"smiles": "COc1ccc(OC)c(CCNC(=O)CCn2ccc3cc(S(=O)(=O)N4CCCC4)ccc32)c1", "inhibition": "4.04%"}
{"smiles": "Cc1c(Nc2nc3ccccc3nc2NS(=O)(=O)c2cccs2)c(=O)n(-c2ccccc2)n1C", "inhibition": "-0.383%"}
{"smiles": "CSc1ccc(S(=O)(=O)Nc2cccc(F)c2)cc1", "inhibition": "-8.25%"}
{"smiles": "Cc1ccc(S(=O)(=O)N2CCN(C(=O)Cc3sc(C)nc3-c3ccc(F)cc3)CC2)c(C)c1", "inhibition": "0.534%"}
{"smiles": "COc1cc2c(cc1OC)CN(C(=O)c1cc(S(=O)(=O)N3CCCCC3)ccc1Cl)CC2", "inhibition": "20.2%"}
{"smiles": "CN(NC(=O)c1ccccc1)c1nc2ccccc2nc1C(F)(F)F", "inhibition": "40.2%"}
{"smiles": "COc1ccccc1-n1nnnc1S(=O)(=O)Cc1ccc(Cl)cc1", "inhibition": "55.8% (active)"}
{"smiles": "CCOC(=O)c1cccc(NC(=O)C2CCN(c3ncnc4c3nc3n4CCCCC3)CC2)c1", "inhibition": "12.1%"}
{"smiles": "Cc1ccc2nc(SC(C)C(=O)NCc3ccco3)[nH]c2c1", "note": "(configuration not stated)", "inhibition": "7.59%"}
{"smiles": "Cc1cccc(Nc2nc(NCCO)nc(N3CCCC3)n2)c1", "inhibition": "5.92%"}
{"smiles": "COc1cccc(/C=N/NC(=O)c2[nH]nc3c2CCc2ccccc2-3)c1O", "inhibition": "60.8% (active)"}
{"smiles": "COc1ccc(C(=O)NCC(=O)N/N=C/c2ccc([N+](=O)[O-])o2)cc1OC", "inhibition": "8.93%"}
{"smiles": "CCN1C(=O)/C(=C2\\SC(N3CCCCC3)=NC2=O)c2ccccc21", "inhibition": "-33.7%"}
{"smiles": "O=C(CS(=O)(=O)Cc1ccccc1)Nc1cccnc1", "inhibition": "7.62%"}
{"smiles": "N/C(=N\\OC(=O)c1ccc2c(c1)OCO2)c1ccc(Br)cc1", "inhibition": "-102%"}
